In all, about 16,000 sequences were measured (“rpm ratio (pull-down/input)”: median about 0.5, highest 2% from about 5.5 on). This excerpt belongs to a sample that is enriched for the highest values.

This experiment deals with T1, MBP-FoxP3dN (Mus musculus, UniProt Q99JB6 188-423).
T1 sequence: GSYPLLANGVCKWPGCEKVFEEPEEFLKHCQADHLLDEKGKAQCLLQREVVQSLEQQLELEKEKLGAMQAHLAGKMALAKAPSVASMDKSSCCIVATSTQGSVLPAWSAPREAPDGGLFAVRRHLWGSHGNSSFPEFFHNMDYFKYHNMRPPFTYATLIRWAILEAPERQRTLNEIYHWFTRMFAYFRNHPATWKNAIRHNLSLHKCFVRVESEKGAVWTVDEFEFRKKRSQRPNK
The experiment is described as follows: PD-seq (MBP pull-down with sequencing); 20 mM Tris-HCl pH 7.5, 100 mM NaCl, 1.5 mM MgCl2, 0.4 uM protein, 0.1 uM dsDNA library, 30 min, room temperature, amylose pull-down; high values mean tight binding. As to conditions: protein: recombinant; tags: His6-MBP; chain copies: 2; dsDNA, one strand shown. An outline of the steps:
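A degenerate double-stranded DNA library, filled in with Klenow, was added at 0.1 µM to 0.4 µM His6-MBP-tagged mouse FoxP3 or FoxP1 fragment lacking the N-terminus, expressed in E. coli. Incubation lasted 30 min at room temperature in Tris pH 7.5 buffer with NaCl and MgCl2, after which complexes were collected on amylose resin, washed three times, digested with proteinase K to free the DNA, barcoded by PCR and sequenced by Illumina. Binding is the pooled-replicate reads-per-million enrichment of pull-down over input.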
With “GATGATTGTTCTCCCAGCTGATGAATTTCTTATGTCGAGTAAACAAATTTTCCTAATCTTTCTGTTCAAGCGCCATCTAC”, the binding signal is 0.657 RPM ratio (pull-down/input). For “GATGATTGTTCTCCCAGCTGATGAATTTGATTGGTCGAGTAAACAAATTTTCCTAATCTTTCTGTTCAAGCGCCATCTAC”, the binding signal is 5.03 RPM ratio (pull-down/input). “GATGATTGTTCTCCCAGCTGATGAATTGCTACCATCGAGTAAACAAATTTTCCTAATCTTTCTGTTCAAGCGCCATCTAC”: the binding signal is 0.894 RPM ratio (pull-down/input). In the case of “GATGATTGTTCTCCCAGCTGATGAATTAATGCATTCGAGTAAACAAATTTTCCTAATCTTTCTGTTCAAGCGCCATCTAC”, the binding signal is 6.89 RPM ratio (pull-down/input). For “GATGATTGTTCTCCCAGCTGATGAATTTTGTGCCTCGAGTAAACAAATTTTCCTAATCTTTCTGTTCAAGCGCCATCTAC” the value was 1.84 RPM ratio (pull-down/input); for “GATGATTGTTCTCCCAGCTGATGAATTTAGCTACTCGAGTAAACAAATTTTCCTAATCTTTCTGTTCAAGCGCCATCTAC”, 1.83 RPM ratio (pull-down/input); for “GATGATTGTTCTCCCAGCTGATGAATTGCGCAACTCGAGTAAACAAATTTTCCTAATCTTTCTGTTCAAGCGCCATCTAC”, 6.43 RPM ratio (pull-down/input). For “GATGATTGTTCTCCCAGCTGATGAATTCGGTAGGTCGAGTAAACAAATTTTCCTAATCTTTCTGTTCAAGCGCCATCTAC” the value was 0.485 RPM ratio (pull-down/input); for “GATGATTGTTCTCCCAGCTGATGAATTAGAGATGTCGAGTAAACAAATTTTCCTAATCTTTCTGTTCAAGCGCCATCTAC”, 0.424 RPM ratio (pull-down/input).

Turning to “GATGATTGTTCTCCCAGCTGATGAATTTCGTTATTCGAGTAAACAAATTTTCCTAATCTTTCTGTTCAAGCGCCATCTAC”, the binding signal is 2.7 RPM ratio (pull-down/input). Under “GATGATTGTTCTCCCAGCTGATGAATTTTGTTAGTCGAGTAAACAAATTTTCCTAATCTTTCTGTTCAAGCGCCATCTAC” stands 6.69 RPM ratio (pull-down/input); under “GATGATTGTTCTCCCAGCTGATGAATTTATTTGCTCGAGTAAACAAATTTTCCTAATCTTTCTGTTCAAGCGCCATCTAC”, 6.11 RPM ratio (pull-down/input). For “GATGATTGTTCTCCCAGCTGATGAATTCGGAACGTCGAGTAAACAAATTTTCCTAATCTTTCTGTTCAAGCGCCATCTAC” the value was 0.297 RPM ratio (pull-down/input). Consider “GATGATTGTTCTCCCAGCTGATGAATTAGGTAGTTCGAGTAAACAAATTTTCCTAATCTTTCTGTTCAAGCGCCATCTAC”, for which the binding signal was 0.919 RPM ratio (pull-down/input). For “GATGATTGTTCTCCCAGCTGATGAATTCTGTCATTCGAGTAAACAAATTTTCCTAATCTTTCTGTTCAAGCGCCATCTAC” the value was 4.31 RPM ratio (pull-down/input).

In the case of “GATGATTGTTCTCCCAGCTGATGAATTCACTGCTTCGAGTAAACAAATTTTCCTAATCTTTCTGTTCAAGCGCCATCTAC”, the binding signal is 0.345 RPM ratio (pull-down/input). With “GATGATTGTTCTCCCAGCTGATGAATTATTTTGCTCGAGTAAACAAATTTTCCTAATCTTTCTGTTCAAGCGCCATCTAC”, the binding signal was 0.946 RPM ratio (pull-down/input). For the sequence “GATGATTGTTCTCCCAGCTGATGAATTAGTTTTCTCGAGTAAACAAATTTTCCTAATCTTTCTGTTCAAGCGCCATCTAC”, the binding signal was 4.62 RPM ratio (pull-down/input). Turning to “GATGATTGTTCTCCCAGCTGATGAATTCTGCGGGTCGAGTAAACAAATTTTCCTAATCTTTCTGTTCAAGCGCCATCTAC”, the binding signal was 0.928 RPM ratio (pull-down/input). Take “GATGATTGTTCTCCCAGCTGATGAATTAGTGCGATCGAGTAAACAAATTTTCCTAATCTTTCTGTTCAAGCGCCATCTAC”: the binding signal is 0.851 RPM ratio (pull-down/input).

Regarding “GATGATTGTTCTCCCAGCTGATGAATTCTGTGCATCGAGTAAACAAATTTTCCTAATCTTTCTGTTCAAGCGCCATCTAC”, the binding signal was 1.52 RPM ratio (pull-down/input). For “GATGATTGTTCTCCCAGCTGATGAATTAAGCGGATCGAGTAAACAAATTTTCCTAATCTTTCTGTTCAAGCGCCATCTAC” the value was 0.341 RPM ratio (pull-down/input). Under “GATGATTGTTCTCCCAGCTGATGAATTATGAATTTCGAGTAAACAAATTTTCCTAATCTTTCTGTTCAAGCGCCATCTAC” stands 1.57 RPM ratio (pull-down/input). Take “GATGATTGTTCTCCCAGCTGATGAATTAGGCATTTCGAGTAAACAAATTTTCCTAATCTTTCTGTTCAAGCGCCATCTAC”: the binding signal is 6.35 RPM ratio (pull-down/input). Take “GATGATTGTTCTCCCAGCTGATGAATTCCGCATCTCGAGTAAACAAATTTTCCTAATCTTTCTGTTCAAGCGCCATCTAC”: the binding signal was 6.95 RPM ratio (pull-down/input). “GATGATTGTTCTCCCAGCTGATGAATTACTCATCTCGAGTAAACAAATTTTCCTAATCTTTCTGTTCAAGCGCCATCTAC”: the binding signal is 0.431 RPM ratio (pull-down/input). Under “GATGATTGTTCTCCCAGCTGATGAATTGCCACTCTCGAGTAAACAAATTTTCCTAATCTTTCTGTTCAAGCGCCATCTAC” stands 1.37 RPM ratio (pull-down/input); under “GATGATTGTTCTCCCAGCTGATGAATTTTTTGCGTCGAGTAAACAAATTTTCCTAATCTTTCTGTTCAAGCGCCATCTAC”, 0.525 RPM ratio (pull-down/input). Turning to “GATGATTGTTCTCCCAGCTGATGAATTTTCGGCATCGAGTAAACAAATTTTCCTAATCTTTCTGTTCAAGCGCCATCTAC”, the binding signal was 0.816 RPM ratio (pull-down/input). “GATGATTGTTCTCCCAGCTGATGAATTGGTAGCCTCGAGTAAACAAATTTTCCTAATCTTTCTGTTCAAGCGCCATCTAC”: the binding signal was 0.924 RPM ratio (pull-down/input). As to “GATGATTGTTCTCCCAGCTGATGAATTGTCCTATTCGAGTAAACAAATTTTCCTAATCTTTCTGTTCAAGCGCCATCTAC”, the binding signal is 0.45 RPM ratio (pull-down/input). On to “GATGATTGTTCTCCCAGCTGATGAATTCAGCATTTCGAGTAAACAAATTTTCCTAATCTTTCTGTTCAAGCGCCATCTAC”, for which the binding signal is 5.86 RPM ratio (pull-down/input).

“GATGATTGTTCTCCCAGCTGATGAATTGTGGTACTCGAGTAAACAAATTTTCCTAATCTTTCTGTTCAAGCGCCATCTAC”: the binding signal was 1.06 RPM ratio (pull-down/input).

Consider “GATGATTGTTCTCCCAGCTGATGAATTTGTTGAGTCGAGTAAACAAATTTTCCTAATCTTTCTGTTCAAGCGCCATCTAC”, for which the binding signal was 5.53 RPM ratio (pull-down/input).

In the case of “GATGATTGTTCTCCCAGCTGATGAATTCAGTATATCGAGTAAACAAATTTTCCTAATCTTTCTGTTCAAGCGCCATCTAC”, the binding signal was 2.12 RPM ratio (pull-down/input). Under “GATGATTGTTCTCCCAGCTGATGAATTTATGTTATCGAGTAAACAAATTTTCCTAATCTTTCTGTTCAAGCGCCATCTAC” stands 3.24 RPM ratio (pull-down/input); under “GATGATTGTTCTCCCAGCTGATGAATTTCTTTGCTCGAGTAAACAAATTTTCCTAATCTTTCTGTTCAAGCGCCATCTAC”, 1.5 RPM ratio (pull-down/input). Under “GATGATTGTTCTCCCAGCTGATGAATTTAGCAGGTCGAGTAAACAAATTTTCCTAATCTTTCTGTTCAAGCGCCATCTAC” stands 0.708 RPM ratio (pull-down/input); under “GATGATTGTTCTCCCAGCTGATGAATTTTTAGCATCGAGTAAACAAATTTTCCTAATCTTTCTGTTCAAGCGCCATCTAC”, 0.918 RPM ratio (pull-down/input); under “GATGATTGTTCTCCCAGCTGATGAATTGCTTGTGTCGAGTAAACAAATTTTCCTAATCTTTCTGTTCAAGCGCCATCTAC”, 2.01 RPM ratio (pull-down/input).

Consider “GATGATTGTTCTCCCAGCTGATGAATTCAATTCGTCGAGTAAACAAATTTTCCTAATCTTTCTGTTCAAGCGCCATCTAC”, for which the binding signal is 0.665 RPM ratio (pull-down/input).

For “GATGATTGTTCTCCCAGCTGATGAATTCGTGGTTTCGAGTAAACAAATTTTCCTAATCTTTCTGTTCAAGCGCCATCTAC”, the binding signal was 1.35 RPM ratio (pull-down/input). Take “GATGATTGTTCTCCCAGCTGATGAATTCTCATGTTCGAGTAAACAAATTTTCCTAATCTTTCTGTTCAAGCGCCATCTAC”: the binding signal is 0.416 RPM ratio (pull-down/input). For “GATGATTGTTCTCCCAGCTGATGAATTTTTGTATTCGAGTAAACAAATTTTCCTAATCTTTCTGTTCAAGCGCCATCTAC” the value was 2.57 RPM ratio (pull-down/input); for “GATGATTGTTCTCCCAGCTGATGAATTTATTGATTCGAGTAAACAAATTTTCCTAATCTTTCTGTTCAAGCGCCATCTAC”, 5.78 RPM ratio (pull-down/input).

For the origin of these results see publication PMC12820563, “FoxP3 forms a head-to-head dimer in vivo and stabilizes its multimerization on adjacent microsatellites”.
